In PubChem BioAssay (NCI):
Compounds without any hit were thinned out: in the full panel of roughly 83,000, 20% have a hit.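 Growth was measured after 48 h exposure to one concentration of compound in 96-well plates. Values under 10 count as active.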 Calls of active or inactive are those of the source.

System: CCRF-CEM leukemia
Test: NCI-60 one-dose screen, 48 h (100 = growth as untreated, 0 = no growth, -100 = all killed)
Conditions: 10 µM unless noted

Row | SMILES | growth
1 | COc1ccc(C=Nc2c(C(=O)Nc3cccc(Cl)c3C)sc3nc(C)c(C(=O)/C=C/c4ccc(OC)cc4)cc23)cc1 | 19.7% (inactive)
2 | CCOC(=O)CNC1=C(Cl)C(=O)N(Cc2ccc(Cl)cc2)C1=O | 102% (inactive)
3 | COc1ccc(/C=C(\C(=O)NCc2cccnc2)S(=O)(=O)c2ccccc2)cc1OC | 9.07% (active)
4 | COc1cc2c(c(OC)c1OC)CCC(c1cccc(C(=O)Nc3ccc(Br)cc3)c1)O2 (centres undefined) | 53.3% (inactive)
5 | Nc1cc(-c2ccc(Cl)cc2)nn1-c1nnc(/C=C/c2ccco2)c(=O)[nH]1 | 33.9% (inactive)
6 | N#C/C(=C\c1ccc(-c2cccc(Cl)c2)o1)C(=O)Nc1ncc(Cc2ccc(Cl)cc2)s1 | 43.6% (inactive)
7 | CCOC(=O)c1c(C)nc2c(c1N)C(=O)C(=O)N2Cc1ccc(OC)cc1 | 59.1% (inactive)
8 | c1csc(-c2cn3nc(-c4c[nH]c5ccccc45)sc3n2)c1 | 10.7% (inactive)
9 | FC(F)(F)c1[nH]ncc1-c1nc2ccc3[nH]ncc3c2c2c1CCCC2 | 6.43% (active)
10 | COc1cc(-c2nccc3[nH]c(-c4cccc5[nH]ccc45)nc23)cc(OC)c1OC | 11.7% (inactive)
11 | COc1ccc2[nH]cc(-c3nonc3-c3c[nH]c4ccc(Br)cc34)c2c1 | 38.6% (inactive)
12 | CC(=O)c1c(Nc2cccc(F)c2)[nH]c2c(Cl)cc(Cl)c(Cl)c2c1=O | 8.65% (active)
13 | CCOC(=O)NC(=S)n1oc(=O)c2ccccc21 | 101% (inactive)
14 | O=S(Nc1ccccc1)c1ccc(Cl)cc1 (centres undefined) | 95.7% (inactive)
